# NPSR antagonist: neuropeptide S receptor (human) antagonism, cAMP. Q6W5P4. CHO-NPSR cells, cAMP TR-FRET, antagonist mode. Potency, µM (top dose mostly 38.3 µM), inactives show top-dose activity change, negative = inhibition, actives largely listed as inhibitors. hit rate 1% among 220,000. AID 1461; further: nearly all actives have a fitted effect of over 50% in size
# Target sequence (Q6W5P4 whole entry, looked up): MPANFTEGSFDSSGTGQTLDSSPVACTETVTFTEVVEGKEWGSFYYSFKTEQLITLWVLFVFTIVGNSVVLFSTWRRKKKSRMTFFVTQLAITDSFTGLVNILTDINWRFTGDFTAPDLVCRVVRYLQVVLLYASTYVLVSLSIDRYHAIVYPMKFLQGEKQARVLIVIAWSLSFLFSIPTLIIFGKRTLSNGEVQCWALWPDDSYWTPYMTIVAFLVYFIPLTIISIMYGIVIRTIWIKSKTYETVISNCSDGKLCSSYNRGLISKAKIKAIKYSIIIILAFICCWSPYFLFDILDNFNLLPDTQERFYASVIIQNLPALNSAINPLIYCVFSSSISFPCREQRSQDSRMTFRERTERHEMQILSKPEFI
# HPGD block: blocks human HPGD enzyme activity; P15428; purified HPGD, NADH fluorescence kinetic, PGE2 substrate; Potency, µM, without a hit: at the top dose activity change, negative = inhibition, most hits filed as inhibitors; hit rate 4.3% among 150,000; active means well fitted inhibition curve with a large enough effect, not every such curve was filed as active; inconclusive means small, poorly fitted or top-dose-only effect, or another doubt; inactive means no such curve, though single readings can be large or run the other way
#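 NADH formation kinetics: reaction with 30 uM PGE2 and 1 mM NAD+ (final), 20 nM enzyme, Tris-HCl pH 8 with Tween 20, after 15 min compound preincubation at room temperature. Fluorescence change, last versus first of five reads.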
# Tau fibril ThT: inhibitors of human tau fibril formation, thioflavin T binding | recombinant tau K18 P301L, heparin-induced fibrillization, ThT fluorescence | Potency, µM (series often up to 57.4 µM), inactives show at the highest dose activity, negative = inhibition, actives largely listed as inhibitors | hit rate 2.1% among 270,000 | AID 1460; further: nearly all actives have a fitted effect of over 55% in size
# Target sequence (P10636 561-689 P618L limits assumed): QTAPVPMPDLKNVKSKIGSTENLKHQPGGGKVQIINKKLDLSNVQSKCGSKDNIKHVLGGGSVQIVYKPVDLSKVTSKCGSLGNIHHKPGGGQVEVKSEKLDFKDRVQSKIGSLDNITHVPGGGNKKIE
#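 Tau K18 P301L fragment (15 uM unlabeled plus 0.24 uM Alexa 594-labeled) in 100 mM sodium acetate pH 7 with compound, fibrillization induced by 20 uM heparin for 6 hr at 37 C. Thioflavin T (30 uM) added, fluorescence read after 1 hr (ex 450, em 510 nm).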
# Tau fluor cs: counter-screen for tau fibril formation inhibitors | tau K18 P301L (four-repeat tau fragment) Alexa594 fluorescence, heparin fibrillization | Potency, µM (highest dose often 57.7 µM), without a hit: top-dose activity change, negative = decrease | hit rate 0.93% among 280,000 | AID 1463; further: nearly all actives have a fitted effect of over 55% in size
#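 Human K18 P301L tau (15 uM unlabeled plus 0.24 uM Alexa 594-labeled, final) in 100 mM sodium acetate pH 7 was mixed with compound and 20 uM heparin and incubated 6 hr at 37 C.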
# Tau fibril FP: inhibitors of human tau fibril formation. K18 P301L tau heparin fibrillization, Alexa594 FP, 6 h. Potency, µM (series often up to 57.7 µM), inactives show at the top dose activity, negative = inhibition, hits mostly inhibitors. hit rate 0.39% among 280,000. AID 1468; further: nearly all actives have a fitted effect of over 55% in size
#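 Compound effects on tau fibrillization are measured by Alexa 594 fluorescence polarization (ex 555, em 632 nm). K18 P301L tau is used at 15 uM with 0.24 uM labeled tracer, and 20 uM heparin induces aggregation over 6 hr at 37 C.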
# ALDH1A1 block: ALDH1A1 (human) enzyme inhibition; P00352; Purified ALDH1A1, NADH fluorescence, propionaldehyde substrate; Potency, µM (titrated, usually from 75.3 µM), for inactives: at the top dose activity, negative = inhibition, most hits filed as inhibitors; hit rate 7.3% among 220,000; AID 1030; active means well fitted inhibition curve with a large enough effect, not every such curve was filed as active; inconclusive means small, poorly fitted or top-dose-only effect, or another doubt; inactive means no such curve, though single readings can be large or run the other way;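 further: plate controls were no enzyme wells and a reference inhibitor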
# * = called active by the depositor; ? = inconclusive; / = no result shown; [ ] = remark or other dose. Most compounds without a hit are left out; they make up all but 9.5% or so of the library. Unless noted, the call rests on the fitted dose curve; in most records, active means well fitted curve in the direction sought with a large enough effect; inconclusive means small, poorly fitted or top-dose-only effect, or another doubt; inactive means no such curve, though single readings can be large; an effect the other way counts as inactive or inconclusive. Unless noted, on the % scale 0 is the no-effect control and ±100 the full control effect; potency means the concentration at half of the fitted maximal effect.
SMILES,NPSR antagonist,HPGD block,Tau fibril ThT,Tau fluor cs,Tau fibril FP,ALDH1A1 block
C=CCNC(=S)/C(=C(\[O-])c1ccc(Cl)cc1)[n+]1ccccc1,-17%,/,?,-14%,?,14µM*
Cc1cccc(NS(=O)(=O)c2cc(C(=O)O)ccc2Cl)c1,/,-8%,/,/,/,-3%
COc1cccc(Cn2c(SCC(=O)N(C)c3ccccc3)nc3ccccc32)c1,/,/,?,-11%,-8%,/
Oc1ccc(NC(=S)N=Nc2c(O)[nH]c3ccccc23)cc1,-48%,/,14µM*,?,4%,-10%
Clc1ccccc1-c1ccc2ncnc(N3CCNCC3)c2c1,/,/,/,/,/,11%
CCN(C(=O)c1ccc2c(c1)N(Cc1cccc(Cl)c1)C(=O)c1ccccc1S2=O)c1ccccc1 (stereo unspecified),/,/,-7%,0%,8%,/
O=C(c1ccc(Cl)s1)N1CCOCC1,-3%[46.1 µM],-24%,3%,3%,-3%,5%
COc1c(Cl)ccc(Cl)c1C(=O)NC(=S)N1CCOCC1,2%,/,-2%,-1%,?,6%
Cc1cccc(C)c1N1CCN(C(=O)N2CCOCC2)CC1,0%,/,-2%,-10%,-2%,11µM*
CCC(=O)c1ccc(N2CCN(C(=O)c3ccccc3F)CC2)c(F)c1,-1%,/,?,-10%,1%,14µM*
Cn1c(SCC(=O)Nc2cccc(S(=O)(=O)NC3=NCCCCC3)c2)nnc1-c1ccccc1,10%,/,-4%,-8%,-4%,0%
CC(=O)C1=C(c2ccc(Br)cc2)N(C(C)=O)n2c(nnc2C2CCCCC2)S1,/,/,?,-6%,-4%,/
O=C(Nc1ccccc1CC[N+](=O)[O-])N1CCN(c2ccccc2)CC1,-16%,/,?,-20%,-10%,8.9µM*
CCOC(=O)c1cc2c(=O)n3ccccc3nc2n(C)c1=NC(=O)c1c(-c2ccccc2Cl)noc1C,/,/,-10%,-20%,-8%,/
COc1ccccc1NC(=O)NC1(C(=O)N2CCCCCC2)CCCCC1,-15%[46.1 µM],-4%,-5%,-4%,0%,7.1µM*
CCOC(=O)c1nc(N)c(=O)n(-c2ccccc2)n1,3%[46.1 µM],-8%,-9%,3%,-3%,-3%
Cc1ccc(N2C(=O)[C@@H]3[C@H](C2=O)C2c4ccccc4C=CN2[C@@H]3C(=O)c2ccco2)c(C)c1 (stereo partly specified),-13%[46.1 µM],35µM*,25µM*,-27%,?,7.9µM*
N/C(Cc1ccccc1)=N\OC(=O)c1cccc2ccccc12,-5%,2.5µM*,-7%,-13%,-3%,-6%
CN1CCc2c(n(CC(O)CN3C(=O)c4ccccc4S3(=O)=O)c3ccccc23)C1=O (stereo unspecified),-2%[46.1 µM],-1%,-5%,-9%,?,10µM*
CN(C)c1ccc(CNC(=O)c2ccc(CNc3c(N4CCCCC4)c(=O)c3=O)cc2)cc1,-12%[46.1 µM],22µM*,-19%,-18%,14%,28µM*
CCCOc1ccc(C2c3c(-c4ccccc4O)n[nH]c3C(=O)N2Cc2ccncc2)cc1OCC (stereo unspecified),/,/,0%,-24%,-11%,/
CCC(C)(C)NC(=O)c1ccc(S(=O)(=O)N(C)c2ccccc2OC)cc1,-19%[46.1 µM],-4%,-4%,-4%,1%,4%
CN(C)/C=C1/Sc2ccccc2C1=O,-18%[46.1 µM],-16%,?,-5%,2%,?
CCOc1ccc(Sc2cc(C(=O)NCc3ccccc3Cl)c3ccccc3n2)cc1,/,/,5%,-10%,-3%,/
Cc1ccc(NC(=O)CCC(=O)N2CCSc3ccccc32)cc1Cl,/,/,-5%,-27%,?,/
O=C(Nc1ccc(Oc2ccc(NC(=O)C3CCCO3)cc2)cc1)C1CCCO1 (stereo unspecified),-8%[46.1 µM],1.4µM*,-12%,-4%,-4%,?
COc1ccc(CNc2ncnc3ccc(-c4ccccc4CN(C)C)cc23)c(OC)c1,/,?,-18%,-20%,3%,2%

# Screening results from PubChem.
